# Laboratory results taken from PubChem BioAssay AID504720 (Sanford-Burnham Center for Chemical Genomics, 2011).
# Screen size: about 350,000 compounds; about 1,100 (0.31%) were called active. The sample as a whole holds a higher share of actives than the screen did. Unmarked numbers belong to inactive results. Rule as the data show it: active = activation above about 50%; inactive = the rest.
# Target: Endoribonuclease toxin MazF (Escherichia coli (strain K12)) (UniProt P0AE70)
# Assay: activators of E. coli MazEF toxin-antitoxin RNase, primary screen, biochemical, fluorescence, uHTS (AID 504720)
# Settings: FAM/BHQ RNA-DNA oligo cleavage fluorescence, 5 h, at 20 µM, hits give high values
# Sequence of Endoribonuclease toxin MazF (Escherichia coli (strain K12)) (P0AE70 whole entry, looked up): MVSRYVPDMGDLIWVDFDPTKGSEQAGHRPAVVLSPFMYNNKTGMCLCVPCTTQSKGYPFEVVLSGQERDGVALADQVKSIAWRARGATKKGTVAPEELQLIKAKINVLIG
row,Structure (SMILES),activation
1,C[C@@H](Nc1nc(-c2ccccc2)nc2c1oc1ccccc12)C(=O)O,0.442%
2,CN(C)c1ccc(C2N(C)C(=O)c3ccccc3N2C)cc1 (stereo unspecified),-0.422%
3,COc1ccc(C(C(=O)NC2CCCCC2)N(C(=O)c2snc(C(N)=O)c2N)c2ccccc2OC)cc1 (stereo unspecified),6.68%
4,O=C(COC(=O)Cn1[nH]c(=O)c2ccccc2c1=O)Nc1ncc(Cl)cc1Cl,-9.39%
5,COc1ccc(CCNC(=O)CSc2nc(C)nc3c2oc2ccccc23)cc1OC,6.58%
6,O=C(CSc1ccc(Cl)cc1)NC1CC1,8.89%
7,CCn1c(/C=N/NC(=O)c2ccc(OC)cc2)nc2ccccc21,-0.18%
8,CN(C)Cc1c(O)ccc2occ(C(O)c3ccccc3)c12 (stereo unspecified),8.71%
9,O=C(COC(=O)CNC(=O)C1CCCCC1)NCc1ccccc1,0.98%
10,CC(=O)Oc1cc2c(C(=O)NCCN3CCOCC3)c(C)oc2c2ccccc12,-12.4%
11,COc1cc(C(=O)N2CCN(C)CC2)cc(OC)c1OC,4.16%
12,CCN1/C(=C\c2ccc3ccccc3[n+]2CC)Sc2cc(C)ccc21,79.5% (active)
13,CCCCN(CC(=O)Nc1cccc(S(=O)(=O)N2CCCC2)c1)Cc1nc2ccccc2c(=O)[nH]1,-2.27%
14,Nc1c(C(=O)c2cccs2)sc2nsc(SCCN3CCCCC3)c12,790% (active)
15,Cc1nc(Nc2ccccc2F)c2nnn(Cc3ccccc3Cl)c2n1,61.6% (active)
16,CN(c1ccccc1)c1ccc([N+](=O)[O-])c2nonc12,72.5% (active)
17,Cc1ccccc1Nc1c([N+](=O)[O-])ccc2nonc12,-7.83%
18,CCOC(=O)N1CCN(C(=O)CN(C2CCCCC2)S(C)(=O)=O)CC1,-5%
19,CCOc1ccccc1N1CCN(C(=O)c2ccc3[nH]c(C)c(C)c3c2)CC1,9.45%

row,Structure (SMILES),activation
1,COc1cc(C(=O)N2C(=O)c3cccc(N)c3C2=O)cc(OC)c1OC,75.9% (active)
2,Cc1ccnc(N2CCN(C(=O)CSc3nc4ccccc4nc3N3CCCCC3)CC2)c1,-5.31%
3,NS(=O)(=O)c1ccc(NC(=S)NNC(=O)c2cccs2)cc1,13.7%
4,COc1ccc(NC(=O)c2oc3ccc(S(=O)(=O)N4CCOCC4)cc3c2C)cc1,8.57%
5,O=C(COc1ccc(S(=O)(=O)N2CCCCC2)cc1)NCc1ccccn1,9.35%
6,Cc1cc(NC(=O)CSc2nc(C(C)C)nc3sc4c(c23)CCC(C)C4)no1 (stereo unspecified),2.72%
7,Cc1nc(NCc2ccccc2)c(C(N)=O)c2c1COC(C)(C)C2,-2.87%
8,C=CC[C@H](CC(=O)N(CCO)Cc1ccccc1)C(=O)N[C@@H](COC(=O)[C@@H](CC=C)Cc1ccc(F)cc1)Cc1ccccc1,-7.46%
9,Cc1ccc(S(=O)(=O)N2CCN(C(=O)Cn3c(=O)cnc4ccccc43)CC2)c(C)c1,52.1% (active)
10,COc1ccc(N(C(=O)c2snc(C(N)=O)c2N)C(C(=O)NC2CCCC2)c2ccc(C)o2)c(OC)c1 (stereo unspecified),146% (active)
11,CCC(C)(C)NC(=O)C(c1ccccn1)N(C(=O)c1csnn1)c1ccccc1 (stereo unspecified),5.61%
12,CN(C(=O)CC(NC(=O)c1ccccc1)(c1ccccc1)c1ccccc1)c1ccccc1,10.5%
13,Cn1nc(C(F)(F)F)cc1C(=O)O,11.7%
14,COc1ccc(C(=O)Nc2ccc(C3(C#N)CCCC3)cc2)cc1OC,-19.2%
15,C/C(=N\OC(=O)c1ccccc1)c1c(C)nc2cc(C)ccn12,4.56%
16,Cn1cccc1/C=C1\SC(=S)N(NC(=O)c2ccc(Cl)cc2)C1=O,140% (active)
17,CN(C(=O)CN1C(=O)NC(C)(CCc2ccccc2)C1=O)c1ccccc1 (stereo unspecified),-1.8%
18,CCNC(=O)NC(=O)C(C)OC(=O)C1CCN(S(=O)(=O)c2ccccc2F)CC1 (stereo unspecified),5.47%
19,COc1cccc(NC(=O)c2ccc3c(SCC(=O)O)c4c(nc3c2)CCCC4)c1,0.29%

row,Structure (SMILES),activation
1,O=C1CC(Sc2ncn[nH]2)C(=O)N1c1ccccc1 (stereo unspecified),3.68%
2,Cc1c(C(=O)NCCN2C(=O)S/C(=C\c3cccs3)C2=O)cccc1[N+](=O)[O-],9.61%
3,CC(C)(C)OC(=O)CNC(=O)c1[nH]cnc1C(=O)N[C@@H](CCCCN)C(=O)OC(C)(C)C,-1.01%
4,Cc1ccc2cccc([N+](=O)[O-])c2n1,4.29%
5,COc1cc(N2CCCC2)c(OC)cc1/C=C(/C#N)c1cccc(Br)c1,-128%
6,Cc1ccc(Nc2nc(-c3ccc(O)cc3O)cs2)nc1,17.4%
7,CCCCCCNCCn1cnc2c(N)ncnc21,2.79%
8,Cc1nc(Nc2ccc3c(c2)OCCO3)c2nnn(Cc3ccccc3Cl)c2n1,-3.74%
9,CCOc1ccc(S(=O)(=O)Nc2cccc(C(=O)NCC3(N4CCCCC4)CCCCC3)c2)cc1,-1.19%
10,Cc1ccc(S(=O)(=O)N2CCN(C(=O)CSc3cc(C)ccc3C)CC2)c(C)c1,-11.9%
11,COc1ccc(CN(C)C(=S)Nc2ccc(Cl)cc2Cl)cc1,7.07%
12,CCCNC(=O)c1onc(CSc2ccc(F)cc2)c1C(=O)NC(C)C,1.76%
13,O=c1oc2ccccc2cc1-c1csc(Nc2ccc(O)cc2)n1,78.3% (active)
14,CN1OC[C@@H]2CN[C@H](c3ccc(-c4ccccc4)cc3)C[C@@H]21,8.87%
15,CCOc1ccc(N2C(=O)Nc3ccccc3C2(O)C(=O)NCc2ccco2)cc1 (stereo unspecified),-28.4%
16,COCCNC(=O)C(c1ccc(O)cc1)N(C(=O)CCC(=O)Nc1nccs1)c1ccc(C)cc1 (stereo unspecified),8.66%
17,CCn1c(/C=C/c2ccc([N+](=O)[O-])o2)nc2ccccc2c1=O,1270% (active)
18,O=C(c1ccc(Cl)cc1)N1N=C(c2ccccn2)CC1(O)C(F)(F)F (stereo unspecified),7.8%
